The values that follow come from article PMC5540273 (PLoS ONE, 2017).

Test systems include MKK7; MKNK1; MKNK2; MLK2; MLK3; MRCKA; MST1R.
Holding throughout (conditions): concentration: 1 μM, replicates: in singlicate, n = 1
Another test relates to T1, MLCK.
T1 construct: gene MYLK3

In a further test the test system is T2, MLK1.
T2 construct: gene MAP3K9

The subject of a further test is T3, MRCKB.
T3 construct: gene CDC42BPB

Several values for one entry are separate records, joined by “and”; a condition that tells them apart may be missing. Identical values can stand only once. Like-named read-outs stand apart in the source and are kept apart here.
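Also: KINOMEscan kinase panel screen.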

As to `Cn1ccc2ncnc(Oc3ccc(NC(=O)Nc4ccncc4)c(Cl)c3)c21`, the “%Inh” value turned out to be 0% with MKK7; 0% in the test with MKNK1; 0% in the test on MKNK2; 0% in the test on MLCK; 0% with MLK1; 5% in the test on MLK2. The “%Inh” value is given as 0% with MLK3, 0% in the test with MRCKA, 0% in the test on MRCKB and 17% in the test with MST1R.
`CCCCCc1nc2c(N)ncnc2n1CCCCC` [SKF-97255]: the “%Inh” value with MKK7 worked out at 0%; in the test on MKNK1, 6%; in the test on MKNK2, 0%; in the test with MLCK, 0%; in the test with MLK1, 0%; in the test with MLK2, 50%. Further, the “%Inh” value with MLK3, in the test with MRCKA, in the test on MRCKB and in the test with MST1R was 0% each time.
For `NS(=O)(=O)CCc1cccc(Nc2nccc(-c3c(-c4cccc(NC(=O)c5c(F)cccc5F)c4)nn4ccccc34)n2)c1` [GSK336735], the “%Inh” value with MKK7 was found to be 100%; in the test on MKNK1 it was 0%; with MKNK2 it was 0%; in the test with MLCK, 20%; in the test with MLK1, 0%; in the test with MLK2 it was 3%. Also, the “%Inh” value with MLK3 stood at 43%; in the test on MRCKA, 92.2%; with MRCKB, 96.2%; with MST1R, 62%.
In the case of `CC(C)(C)n1cnc2c(N)ncnc21` [SKF-97359], the “%Inh” value in the test with MKK7 turned out to be 21%; with MKNK1 it was 54%; in the test with MKNK2, 0%; with MLCK, 0%; in the test with MLK1 it was 0%; with MLK2, 0%. Besides, the “%Inh” value with MLK3, with MRCKA, in the test on MRCKB and in the test on MST1R was 0% throughout.
Regarding `CC(=O)Nc1ccc(COc2ccc(Nc3ccnc4cc(-c5ccccn5)ccc34)cc2)cc1.Cl` [GW440148], the “%Inh” value amounted to 0% in the test with MKK7; 0% in the test with MKNK1; 6% in the test on MKNK2; 5% in the test with MLCK; 0% in the test on MLK1; 0% in the test on MLK2. For the same compound, the “%Inh” value turned out to be 0% in the test with MLK3, 13% in the test on MRCKA, 0% with MRCKB and 56% with MST1R.
For the compound `Cc1nnc(-c2ccc3occ(-c4ccc(C(C)O)cc4)c3c2)o1` (centres unmarked), the “%Inh” value was found to be 0% in the test on MKK7; 16% with MKNK1; 0% in the test on MKNK2; 14% in the test on MLCK; 6% with MLK1; 14% with MLK2. Further, the “%Inh” value with MLK3 turned out to be 0%; in the test on MRCKA, 10%; in the test with MRCKB, 0%; in the test with MST1R, 15%.
As to `C[C@@H](Oc1cc(-n2cnc3ccc(NC(=O)NC(C)(C)C)cc32)sc1C(N)=O)c1ccccc1Cl` [GSK346294], the “%Inh” value in the test on MKK7 turned out to be 0%; in the test with MKNK1, 0%; in the test with MKNK2, 0%; with MLCK, 0%; with MLK1, 0%; in the test with MLK2, 27%. Besides, the “%Inh” value in the test with MLK3 is reported as 37%; in the test with MRCKA it was 12%; with MRCKB it was 5%; in the test with MST1R it was 29%.
For `COC(=O)Nc1nc2cc(Oc3ccc(NC(=O)Nc4cc(F)ccc4F)cc3)ccc2[nH]1.Cl` [GW701424], the “%Inh” value in the test on MKK7 is reported as 0%; with MKNK1 it was 23%; in the test on MKNK2, 12%; with MLCK, 0%; with MLK1 it was 0%; in the test on MLK2, 0%. The “%Inh” value worked out at 0% in the test with MLK3, 16% with MRCKA, 0% with MRCKB and 29% in the test on MST1R.
With `CNc1ncnc2[nH]ncc12` [SKF-18355], the “%Inh” value in the test on MKK7 was 0%; in the test with MKNK1, 0%; in the test with MKNK2, 0%; in the test on MLCK, 1%; in the test with MLK1, 1%; in the test on MLK2, 0%. Besides, the “%Inh” value is reported as 2% with MLK3, 0% in the test with MRCKA, 0% in the test with MRCKB and 0% in the test with MST1R.
In the case of `NS(=O)(=O)c1cccc(-c2ccc3nccc(-c4cccc(S(N)(=O)=O)c4)c3c2)c1` [GW867253], the “%Inh” value in the test on MKK7 is recorded as 0%; in the test on MKNK1 it was 0%; in the test with MKNK2 it was 0%; in the test on MLCK it was 0%; in the test on MLK1, 0%; in the test with MLK2, 41%. Further, the “%Inh” value with MLK3 was determined as 0%; with MRCKA it was 3%; in the test on MRCKB, 7%; with MST1R, 0%.
For the compound `CN(C(=O)c1ccc(-c2cc(-c3c[nH]nc3-c3ccccn3)ccn2)cc1)C1CCOCC1` [GW810083], the “%Inh” value stood at 0% in the test on MKK7; 0% in the test on MKNK1; 37% in the test with MKNK2; 0% with MLCK; 0% with MLK1; 0% in the test on MLK2. For the same compound, the “%Inh” value amounted to 0% in the test on MLK3, 4% in the test on MRCKA, 10% in the test with MRCKB and 0% in the test on MST1R.
Regarding `O=c1cc(N2CCOCC2)nc2n(Cc3cccc(Cl)c3Cl)c(C3CC3)nn12` [GSK2358994], the “%Inh” value with MKK7, in the test on MKNK1, in the test on MKNK2, with MLCK, in the test on MLK1 and with MLK2 was 0% throughout. Besides, the “%Inh” value in the test with MLK3 turned out to be 14%; in the test on MRCKA, 0%; in the test with MRCKB it was 0%; in the test on MST1R, 14%.
On to `NCCNS(=O)(=O)c1ccc(-c2ccnc3[nH]ccc23)cc1` [GSK977617], for which the “%Inh” value in the test on MKK7 was 0%; in the test on MKNK1 (1 µM), 35% and 28%; in the test with MKNK2 (1 µM) it was 97% and 94.8%; in the test with MLCK (1 µM) it was 88% and 77%; with MLK1 (1 µM) it was 21% and 2%; with MLK2 (1 µM), 21% and 18%. Further, the “%Inh” value in the test with MLK3 (1 µM) is 22% and 0%; with MRCKA (1 µM) it was 44% and 0%; in the test on MRCKB (1 µM) it was 80% and 62%; in the test with MST1R (1 µM) it was 21% and 16%.
With `N#Cc1c(N2CCOCC2)sc(-c2ccn[nH]2)c1-c1ccc(Cl)cc1`, the “%Inh” value is listed as 20% in the test on MKK7; 26% in the test with MKNK1; 0% in the test with MKNK2; 0% in the test with MLCK; 0% in the test with MLK1; 5% in the test on MLK2. Further, the “%Inh” value in the test on MLK3 is listed as 22%; with MRCKA it was 0%; in the test with MRCKB, 0%; with MST1R it was 1%.
On to `Cl.Cl.Cl.Fc1ccc(-c2ncn(C3CCNCC3)c2-c2ccnc(Nc3ccccc3)n2)cc1` [SB-238039], for which the “%Inh” value with MKK7 (1 µM) is 23% and 0%; in the test on MKNK1, 0%; in the test on MKNK2 (1 µM), 0% and 29%; with MLCK, 0%; with MLK1, 0%; in the test with MLK2 (1 µM), 40% and 6%. The “%Inh” value in the test on MLK3 is 0%; in the test on MRCKA (1 µM), 90.3% and 71%; in the test on MRCKB (1 µM), 75% and 92.8%; with MST1R (1 µM), 0% and 40%.
`Cc1c(Cn2c(C)nn3c(=O)cc(N4CCOC(C)C4)nc23)cccc1C(F)(F)F` (centres unmarked) [GSK2344444]: the “%Inh” value was 0% in the test on MKK7; 0% with MKNK1; 7% in the test with MKNK2; 2% in the test on MLCK; 0% in the test with MLK1; 0% in the test on MLK2. Also, the “%Inh” value in the test on MLK3 came to 13%; in the test on MRCKA, 0%; in the test on MRCKB, 0%; in the test with MST1R, 28%.
For `Cc1nnc(-c2ccc3ncc(-c4ccc(S(C)=O)cc4)n3c2)o1` (centres unmarked), the “%Inh” value in the test with MKK7 stood at 18%; in the test with MKNK1 it was 0%; in the test on MKNK2 it was 35%; in the test on MLCK, 0%; in the test with MLK1, 0%; in the test with MLK2 it was 0%. For the same compound, the “%Inh” value is given as 0% in the test on MLK3, 9% with MRCKA, 0% with MRCKB and 0% in the test with MST1R.
